From PubChem BioAssay (NCATS)
Inconclusive results are not listed. Where a call stands in place of a potency, no number is given. Active and inactive are the calls of the source. Calls follow the shape of the full dose curve.

assay: Cytotoxicity counterscreen for inhibitors of SARS-CoV-2 cell entry (AID 1645845); conditions: cell viability (SARS-CoV-2 entry assay cells); series mostly up to 57.1 µM; also: nearly all actives have a fitted effect of over 50% in size
Outline: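 Counterscreen run in the same HEK293-ACE2 line as the pseudotyped-particle entry assay, without particles. Viability after 48 h at 37 C was read as ATP luminescence, scaled between cell-containing and cell-free wells.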

| Structure (SMILES) | Potency |
| --- | --- |
| CCCCOc1ccc(C(=O)CCN2CCCCC2)cc1 | inactive |
| CC[N+]1(CC)CCC(=C(c2ccccc2)c2ccccc2)C1C (centres undefined) | inactive |
| CCOC(=O)Cn1cccc1-c1nc(-c2ccc(OC)cc2)c(-c2ccc(OC)cc2)s1 | inactive |
| Cc1ccc(N(CC2=NCCN2)c2cccc(O)c2)cc1 | inactive |
| CCCCOc1cc(C(=O)OCCN(CC)CC)ccc1N | inactive |
| C#C[C@]1(OC(C)=O)CC[C@H]2[C@@H]3CCC4=C[C@@H](OC(C)=O)CC[C@@H]4[C@H]3CC[C@@]21C | inactive |
| CN(C)CCn1nnnc1SCC1=C(C(=O)O)N2C(=O)[C@@H](NC(=O)Cc3csc(N)n3)[C@H]2SC1 | inactive |
| CCN(CC)CCOC(=O)C(Cc1cccc2ccccc12)CC1CCCO1 (centres undefined) | inactive |
| CCCCNc1ccc(C(=O)OCCN(CC)CC)cc1 | inactive |
| CCCCCCCCCCCCCCCCC(C(=O)O)C(O)(CC(=O)O)C(=O)O (centres undefined) | inactive |
| CN1CCC(=C2c3ccccc3CC(=O)c3sccc32)CC1 | inactive |
| CC(C)C(=O)OCc1cccc(OC(=O)[C@@H]2N3C(=O)[C@@H](NC(=O)Cc4ccccc4)[C@H]3SC2(C)C)c1 | inactive |
| OC(CCN1CCCCC1)(c1ccccc1)C1CC2C=CC1C2 (centres undefined) | inactive |
| CCOC(=O)C1=C[C@]2(CC)CCCN3CCc4c(n1c1ccccc41)[C@@H]32 | inactive |
| Cn1cc(C(=O)[C@@H]2CCc3nc[nH]c3C2)c2ccccc21 | inactive |
| O=C1N(c2ccccc2)c2ccccc2C1(Cc1ccncc1)Cc1ccncc1 | inactive |
| Nc1ccc(N=Nc2ccccc2)c(N)n1 | inactive |
| CCN(CC)CCOC(=O)C1(c2ccccc2)CCCC1 | inactive |
| CCN(CCCc1ccccc1)CCCc1ccccc1 | inactive |
| CN1[C@@H]2CC[C@H]1CC(NC(=O)n1c(=O)[nH]c3ccccc31)C2 (some centres undefined) | inactive |

| Structure (SMILES) | Potency |
| --- | --- |
| O=C(Nc1ccc([N+](=O)[O-])cc1)Nc1ccc([N+](=O)[O-])cc1 | inactive |
| C[C@H]1C[C@H]2[C@@H]3CCC4=CC(=O)C=C[C@]4(C)[C@H]3C(=O)C[C@]2(C)[C@@]1(O)C(=O)CO | inactive |
| COC(=O)Nc1nc2ccc(Sc3ccccc3)cc2[nH]1 | inactive |
| CN1CCCC(n2nc(Cc3ccc(Cl)cc3)c3ccccc3c2=O)CC1 (centres undefined) | inactive |
| Nc1c(NC/C=C\COc2cc(CN3CCCCC3)ccn2)c(=O)c1=O | inactive |
| CCCCN1CCCC[C@H]1C(=O)Nc1c(C)cccc1C | inactive |
| CCN(CC)CCOc1ccccc1C(=O)CCc1ccccc1 | inactive |
| CC(=O)Oc1ccc(C(=C2CCCCC2)c2ccc(OC(C)=O)cc2)cc1 | inactive |
| O=C(CCCCC(=O)Nc1c(I)cc(I)c(C(=O)O)c1I)Nc1c(I)cc(I)c(C(=O)O)c1I | inactive |
| CN(C)CCN1C(=O)c2ccccc2N(C)c2ccccc21 | inactive |
| Nc1c2c(nc3ccccc13)CCCC2 | inactive |
| Cc1ccc(Cl)c(OCC(O)CNC(C)(C)C)c1 (centres undefined) | inactive |
| O=C(O)CCC(=O)OC[C@@H](NC(=O)C(Cl)Cl)[C@H](O)c1ccc([N+](=O)[O-])cc1 | inactive |
| N#C/C(=C1/SC[C@@H](c2ccc(Cl)cc2Cl)S1)n1ccnc1 | inactive |
| Clc1ccc(Cn2c(CN3CCCC3)nc3ccccc32)cc1 | inactive |
| C=Cc1c(C)c2cc3[nH]c(cc4nc(cc5nc(cc1[nH]2)C(C)=C5CCC(=O)O)C(CCC(=O)O)=C4C)c(C)c3C=C | inactive |
| COc1cc(N)c(Cl)cc1C(=O)NC1CCN(CCCOc2ccc(F)cc2)CC1OC (centres undefined) | inactive |
| CC(C)C[C@@H]1[C@H](c2ccccc2)OC(=O)N1CCCN1CCCCCC1 | inactive |
| CC(C)(C)c1ccc(C(=O)CCCN2CCC(OC(c3ccccc3)c3ccccc3)CC2)cc1 | inactive |
